Data published in PubChem BioAssay (EPA / NIEHS).
Results filed as inconclusive are left out. Active and inactive are the calls of the source. The calls were made as follows: active = hit-call score of the fitted dose curve at least 0.9, where 1 is the maximum; inconclusive = response in the unintended direction; inactive = score below 0.9.

Target: Nuclear receptor subfamily 1 group I member 2 (Homo sapiens) (UniProt O75469)
Assay: ATG_PXR_TRANS: Attagene TRANS-FACTORIAL HepG2 Assay for human Pregnane X Receptor (PXR) (AID 2283008)
Protocol: ATG_TRANS is a cell-based, multiplexed-readout assay that uses HepG2, a human liver cell line, with measurements taken at 24 hours after chemical dosing in a 24-well plate.ATG_PXR_TRANS is one of 30 assay component(s) measured or calculated from the ATG_TRANS assay. It is designed to make measurements of mRNA induction, a form of inducible reporter, as detected with fluorescence intensity signals by Reverse transcription polymerase chain reaction (RT-PCR) and Capillary electrophoresis technology.Data from the assay component ATG_PXR_TRANS was analyzed into 1 assay endpoint. This assay endpoint, ATG_PXR_TRANS, was analyzed in the positive analysis fitting direction relative to DMSO as the negative control and baseline of activity. Using a type of inducible reporter, measures of mRNA for gain-of-signal activity can be used to understand the reporter gene at the transcription factor-level as they relate to the gene NR1I2. Furthermore, this assay endpoint can be referred to as a primary readout, because this assay has produced multiple assay endpoints where this one serves a reporter gene function. To generalize the intended target to other relatable targets, this assay endpoint is annotated to the nuclear receptor intended target family, where the subfamily is non-steroidal.
Human liver HepG2 cells are transiently transfected with multiple reporter transcription units (MRTUs) in 6-well plates using FuGene 6 reagent (Roche; 3 ml FuGene/1 mg DNA). The MRTU constructs are regulated by a cis-regulating element (promoter). […] A major difference between the CIS and TRANS system is that in CIS activities of endogenous TFs are measured, whereas the TRANS assay evaluates changes in activities of exogenous, chimeric NR-Gal4 proteins. […] At the end of 24 hour incubation, total RNA was isolated using TriZol reagent (Invitrogen). The isolated RNA is then reverse-transcribed using oligo(dT) primer and Mo-MLV reverse transcriptase (Invitrogen) with DNAse I (Ambion) treatment for 30 min. The one-tenth of the produced cDNA was amplified by PCR using Taq DNA polymerase (Invitrogen) and two reporter sequence-specific primers. The PCR products were fluorescently labeled by primer extension with 6-arboxyfluorescein (6-FAM) 5'-labeled reporter sequence-specific primer (2 min at 95 C, 20 s at 68 C and 10 min at 72 C) and these products were digested with 5U of HpaI (New England Biolabs) for 2h at 37 C. The fragments were purified using Qiaquick PCR columns (Qiagen), analyzed on an ABI 3130xL genetic analyzer (Applied Biosystems) with peak positions identified by using a set of X-rhodamine (ROX)-labeled MapMarker1000 molecular weight standards (BioVentures). The raw capillary electrophoresis data was processed using Attagraph software (Attagene).

Sequence of Nuclear receptor subfamily 1 group I member 2 (Homo sapiens) (O75469 whole entry, looked up): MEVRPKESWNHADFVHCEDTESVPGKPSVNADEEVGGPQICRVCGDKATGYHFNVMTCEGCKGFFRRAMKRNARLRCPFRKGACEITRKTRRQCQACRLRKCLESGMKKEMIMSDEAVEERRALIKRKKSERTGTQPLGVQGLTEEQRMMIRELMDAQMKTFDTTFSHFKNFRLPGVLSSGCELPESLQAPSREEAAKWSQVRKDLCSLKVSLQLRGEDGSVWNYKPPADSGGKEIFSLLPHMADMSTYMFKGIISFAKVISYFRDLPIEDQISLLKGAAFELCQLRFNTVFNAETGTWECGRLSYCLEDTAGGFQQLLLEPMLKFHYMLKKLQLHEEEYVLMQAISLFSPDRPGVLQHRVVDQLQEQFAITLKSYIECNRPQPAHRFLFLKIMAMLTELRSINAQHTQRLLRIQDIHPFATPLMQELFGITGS

Row | Compound | outcome | AC50
1 | OCCCc1ccccc1 | inactive | 
2 | O=C(C=Cc1ccccc1)OCCc1ccccc1 | inactive | 
3 | CC(C)(C)N | inactive | 
4 | CCOC(=O)C1=NOC(c2ccccc2)(c2ccccc2)C1 | inactive | 
5 | C=CC(=O)OCCCCCCCC(C)C | inactive | 
6 | CC(C)c1cc(C(C)C)cc(C(C)C)c1 |  | 26.9 µM (active)
7 | CCCCCCCCCCCCc1ccc(O)cc1 |  | 3 µM (active)
8 | CCc1cccc(C)c1N(C(=O)CS(=O)(=O)O)C(C)COC (stereo not given) |  | 27.6 µM (active)
9 | CC(=O)c1ccccc1O | inactive | 
10 | CC(C)CC(=O)OCc1ccccc1 | inactive | 
11 | CCCCCCO | inactive | 
12 | COc1nccnc1CC(C)C | inactive | 
13 | Cc1c[nH]c(=O)[nH]c1=O | inactive | 
14 | Cc1ccc(S(=O)(=O)N=C=O)cc1 | inactive | 
15 | CCC1COC(=O)O1 (stereo not given) | inactive | 
16 | Cc1cc(=O)[nH]c(=O)[nH]1 | inactive | 
17 | COC(=O)c1ccc(C(=O)OC)c(C(=O)OC)c1 | inactive | 
18 | CCCC1CCCC(=O)O1 (stereo not given) | inactive | 
19 | CC1=CC=C(C(C)C)CC1 | inactive | 
20 | Cc1ccc2c(c1)CCCN2 | inactive | 

Row | Compound | outcome | AC50
21 | CC(C)CCOCc1ccccc1 | inactive | 
22 | CCCCCC1=CCCC1=O |  | 11.4 µM (active)
23 | CO[Si](CCCS)(OC)OC | inactive | 
24 | CC1C(C)(C)C2=C(C(=O)CCC2)C1(C)C (stereo not given) |  | 7.68 µM (active)
25 | CCOC(=O)c1ccccc1C | inactive | 
26 | CCCCCC[C@@H](O)C/C=C\CCCCCCCC(=O)OCC(O)CO (stereo not given in full) | inactive | 
27 | N=C1C=CC(=C(c2ccc(N)cc2)c2ccc(N)cc2)C=C1 | inactive | 
28 | Oc1ccc(/C=C/c2cc(O)cc(O)c2)cc1 | inactive | 
29 | Oc1ccccc1Cc1ccccc1O | inactive | 
30 | CC1=CCC(C(C)C)C=C1 (stereo not given) |  | 7.16 µM (active)
31 | COc1cc(C)ccc1O | inactive | 
32 | [Cl][Eu]([Cl])[Cl] | inactive | 
33 | C=CCCCCCCCCO | inactive | 
34 | O=C(Oc1ccccc1)c1ccccc1O | inactive | 
35 | CCc1cccc(C)c1N | inactive | 
36 | Fc1ccc(Br)cc1 | inactive | 
37 | CCCCC/C=C\C/C=C\CCCCCCCC(=O)O | inactive | 
38 | CCOC(=O)C1=NN(c2ccc(Cl)cc2Cl)C(C)(C(=O)OCC)C1 (stereo not given) |  | 10.1 µM (active)
39 | CCN1CCCC1=O | inactive | 
40 | CCCCC(CC)COS(=O)(=O)O (stereo not given) | inactive | 
